This note sets out measurements from PubChem BioAssay (NCATS).

A short description of test [1]: Quantitative High-Throughput drug screen in 47 multiple myeloma cell lines against the NCATS MIPE library collection: OCIMY1_PLB cell viability assay (AID 1918979). Further: nearly all actives have a fitted effect of over 35% in size. Put shortly: (§1)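 Myeloma cells (500/well) treated with MIPE 4.0 compounds for 48 h at 37 °C, 5% CO2. Viability read as ATP via CellTiter-Glo luminescence after 5 min at RT; DMSO-only wells = 100%, media-only = 0% viability.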

Test [2] in a line: Quantitative High-Throughput drug screen in 47 multiple myeloma cell lines against the NCATS MIPE library collection: MM1S_ATCC cell viability assay (AID 1918980). Further: nearly all actives have a fitted effect of over 45% in size. Put shortly:
as §1

Test [3] can be described thus: Quantitative High-Throughput drug screen in 47 multiple myeloma cell lines against the NCATS MIPE library collection: MM1R_ATCC cell viability assay (AID 1918981). Further: nearly all actives have a fitted effect of over 35% in size. Put shortly: as §1
A short description of test [4]: Quantitative High-Throughput drug screen in 47 multiple myeloma cell lines against the NCATS MIPE library collection: LP1_DSMZ cell viability assay (AID 1918982). Further: nearly all actives have a fitted effect of over 35% in size. The method, boiled down: as §1
A short description of test [5]: Quantitative High-Throughput drug screen in 47 multiple myeloma cell lines against the NCATS MIPE library collection: KMS28PE_JCRB cell viability assay (AID 1918983). Further: nearly all actives have a fitted effect of over 35% in size. The method, boiled down: as §1
The nature of test [6]: Quantitative High-Throughput drug screen in 47 multiple myeloma cell lines against the NCATS MIPE library collection: OPM1_PLB cell viability assay (AID 1918989). Further: nearly all actives have a fitted effect of over 40% in size. The method, boiled down: as §1
Test [7] in a line: Quantitative High-Throughput drug screen in 47 multiple myeloma cell lines against the NCATS MIPE library collection: KMS34_JCRB cell viability assay (AID 1918985). Further: nearly all actives have a fitted effect of over 40% in size. Put shortly:
as §1

Test [8] is described as follows: Quantitative High-Throughput drug screen in 47 multiple myeloma cell lines against the NCATS MIPE library collection: OCIMY7_PLB cell viability assay (AID 1918987). Further: nearly all actives have a fitted effect of over 65% in size. The settings on record: OCI-MY7 myeloma viability, CellTiter-Glo ATP, 48 h; viability (% of DMSO): at 45.8 µM (top of the series). The method, boiled down: as §1
The nature of test [9]: Quantitative High-Throughput drug screen in 47 multiple myeloma cell lines against the NCATS MIPE library collection: L363_DSMZ cell viability assay (AID 1918984). Further: nearly all actives have a fitted effect of over 40% in size. The settings on record: L363 myeloma viability, CellTiter-Glo ATP luminescence, 48 h; viability (% of control): at 45.8 µM (top of the series). The method, boiled down:
as §1
Background: ATP-based viability assays read luminescence as a measure of living cells.

Test [10] can be described thus: Quantitative High-Throughput drug screen in 47 multiple myeloma cell lines against the NCATS MIPE library collection: OCIMY5_PLB cell viability assay (AID 1918988). Further: nearly all actives have a fitted effect of over 65% in size. Put shortly:
as §1

Results filed as inconclusive are left out. Calls of active or inactive are those of the source. The call rests on the fitted dose curve; in most records, active means well fitted cell-killing curve with a large enough effect; inconclusive means small, poorly fitted or top-dose-only effect, or effect the other way; inactive means no such curve, though single readings can be large or run the other way.
Potency means the concentration at half of the fitted maximal effect.

Regarding `CC1(C)[C@H]2CC[C@]3(C)[C@@H](C(=O)C=C4[C@@H]5C[C@@](C)(C(=O)O)CC[C@]5(C)CC[C@]43C)[C@@]2(C)CC[C@@H]1O`, the Potency result in [1], in [2], in test [3], in test [4] and in test [6] was “inactive” throughout. Also, the Potency in test [5] is 18.7 µM (active).

With `CC1C(=O)OC2C(O)C34C5CC(C(C)(C)C)C36C(OC(=O)C6O)OC4(C(=O)O5)C12O` (stereo not drawn), the Potency entry in test [1], in test [3], in [4], in [5], in test [8] and in [6] was “inactive” in each case. Further, the results for the Potency in test [2] and in test [7] were 20.9 µM (active) and 23.5 µM (active), respectively.

For `CCN(CC)CCCCNc1nc2cc(Cl)c(Cl)cc2nc1-c1ccc(-c2cccs2)s1`, the Potency is 14.8 µM (active) in test [1]; 11.8 µM (active) in test [2]; 9.35 µM (active) in test [3]; 8.33 µM (active) in test [4]; 5.9 µM (active) in [9]; 16.6 µM (active) in test [7]. The Potency is 7.43 µM (active) in [10] and 5.9 µM (active) in test [6].

As to `CC(C)CN(C[C@@H](O)[C@H](Cc1ccccc1)NC(=O)O[C@H]1CO[C@H]2OCC[C@H]21)S(=O)(=O)c1ccc(N)cc1`, the Potency entry in test [1] and in [7] was “inactive” each time. In addition, the Potency in test [2] is 2.35 µM (active); in test [3] it was 1.32 µM (active); in test [4], 3.72 µM (active); in test [5] it was 20.9 µM (active); in [8] it was 2.96 µM (active); in test [10], 2.35 µM (active).

`CN1CC(=O)NC1=NC(=O)Nc1cccc(Cl)c1`: the Potency in test [1] was 26.4 µM (active); in test [2] it was 26.4 µM (active); in [3], 18.7 µM (active); in [4], 14.8 µM (active); in test [9], 2.96 µM (active); in test [8], 13.2 µM (active). The Potency in test [10] is 23.5 µM (active); in test [6], 18.7 µM (active).

As for `COc1cc2nc(-c3cc(F)ccc3O)nc(N[C@@H]3CNC[C@@H]3C(C)(C)O)c2cc1OC`, the Potency in test [1] is 18.7 µM (active); in [2], 18.7 µM (active); in [3], 9.35 µM (active); in [4], 9.35 µM (active); in test [5], 20.9 µM (active); in test [9], 1.87 µM (active). The Potency in test [7] is 16.6 µM (active); in test [8], 2.64 µM (active); in test [10] it was 13.2 µM (active); in test [6], 3.72 µM (active).

On to `Clc1ccc(C2(c3ccc(-c4cn[nH]c4)cc3)CCNCC2)cc1`, for which the Potency in [1] was 23.5 µM (active); in test [2], 14.8 µM (active); in test [3] it was 10.5 µM (active); in [4], 23.5 µM (active); in test [5], 14.8 µM (active); in test [9] it was 2.35 µM (active). Moreover, the Potency is 1.05 µM (active) in test [8], 16.6 µM (active) in test [10] and 2.35 µM (active) in test [6].

As for `CC[C@]1(O)C[C@H]2CN(CCC3=c4ccccc4=N[C]3[C@@](C(=O)OC)(c3cc4c(cc3OC)N(C)[C@H]3[C@@](O)(C(N)=O)[C@H](O)[C@]5(CC)C=CCN6CC[C@]43[C@@H]65)C2)C1`, the Potency in test [1] is 0.662 µM (active); in test [2], 0.235 µM (active); in test [3], 0.0662 µM (active); in [4] it was 0.0083 µM (active); in test [5], 0.0023 µM (active); in test [9], 0.132 µM (active). Further, the results for the Potency in test [7] and in [8] were 0.0053 µM (active) and 0.0662 µM (active), respectively.

Turning to `NS(=O)(=O)c1cc(Cl)c(Cl)c(S(N)(=O)=O)c1`, the Potency result in test [1], in test [2], in [3], in test [4], in [5] and in test [8] was “inactive” in each case. Moreover, the Potency entry in test [10] and in test [6] was “inactive” throughout.

`CNC(=O)c1cc(Oc2ccc(NC(=O)Nc3ccc(Cl)c(C(F)(F)F)c3)c(F)c2)ccn1`: the Potency is 23.5 µM (active) in test [1]; 2.09 µM (active) in test [2]; 20.9 µM (active) in test [3]; 16.6 µM (active) in test [4]; 6.62 µM (active) in test [9]. Further, the Potency result in test [6] was “inactive”.

Regarding `C[C@]12C=CC(=O)C=C1CC[C@@H]1[C@@H]2[C@@H](O)C[C@@]2(C)[C@@H]1CC[C@]2(O)C(=O)CO`, the Potency result in [1] and in test [5] was “inactive” in each case. The Potency in test [2] is 5.26 µM (active); in test [3], 6.62 µM (active); in test [4], 0.0469 µM (active); in test [7] it was 0.187 µM (active).

For `C[C@H](CCC(=O)O)[C@H]1CC[C@H]2[C@H]3[C@@H](CC[C@]12C)[C@@]1(C)CC[C@@H](O)C[C@H]1C[C@@H]3O`, the Potency result in [1], in test [2], in [3], in [5], in test [9] and in test [8] was “inactive” in each case. Also, the Potency entry in test [6] is “inactive”. Also, the Potency in [4] was 16.6 µM (active).

For the molecule `CC1=C(CC(=O)O)c2cc(F)ccc2C1=Cc1ccc(S(C)=O)cc1` (stereo not drawn), the Potency entry in [1] and in test [4] was “inactive” throughout. In addition, the Potency in test [2] was 1.32 µM (active); in test [3] it was 3.32 µM (active); in test [5] it was 20.9 µM (active); in test [9] it was 13.2 µM (active); in test [10] it was 0.935 µM (active); in [6], 26.4 µM (active).

For the molecule `CN(C)CC[C@H](CSc1ccccc1)Nc1ccc(S(=O)(=O)NC(=O)c2ccc(N3CCN(Cc4ccccc4-c4ccc(Cl)cc4)CC3)cc2)cc1[N+](=O)[O-]`, the Potency in [1] is 3.72 µM (active); in test [2] it was 1.66 µM (active); in [3], 0.833 µM (active); in [4], 23.5 µM (active); in [5], 1.48 µM (active); in [8], 0.209 µM (active). For the same molecule, the Potency is 0.0469 µM (active) in test [10] and 10.5 µM (active) in test [6].

On to `CN1CCN(c2ncc(-c3cc(Cl)cc(Cl)c3Cl)c(N)n2)CC1`, for which the Potency entry in test [1], in test [3], in test [4], in test [7], in test [10] and in [6] was “inactive” in each case. In addition, the Potency is 11.8 µM (active) in [2], 18.7 µM (active) in test [9] and 33.2 µM (active) in [8].
